Only some compounds are listed: those with a hit (about 1.2% of all), similar ones and a draw of the others.
VHR inh abs = blocks human VHR1 dual specificity phosphatase | P51452 | recombinant VHR phosphatase, pNPP absorbance | inhibition, % at 13.3 µM | 290,000 compounds, 0.52% hits; in the data active = inhibition above about 50%
Target sequence (P51452 whole entry, looked up): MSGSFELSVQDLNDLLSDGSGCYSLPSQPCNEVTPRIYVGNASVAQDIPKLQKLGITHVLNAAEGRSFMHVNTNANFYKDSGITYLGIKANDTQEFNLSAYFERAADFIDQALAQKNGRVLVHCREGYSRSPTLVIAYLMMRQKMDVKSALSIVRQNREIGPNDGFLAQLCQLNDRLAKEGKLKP
Mtb BioA inh = BioA (M. tuberculosis) enzyme inhibition; 360,000 compounds, 0.096% hits; purified M. tuberculosis BioA enzyme, plate reader; inhibition, % at 9.99 µM; AID 602481; in the data active = inhibition above about 40%
Vc quorum ag = inducers of Vibrio cholerae quorum light production without autoinducers. AID 588436. 350,000 compounds, 0.16% hits. activation, % at 18.7 µM. V. cholerae BH1578 lux reporter, luminescence, 6 h; in the data active = activation mostly above about 9.7%, no sharp cut-off
PfHsp40 rescue = restores yeast growth despite PfHsp40 toxicity. S. cerevisiae expressing PfHsp40, growth rescue, ATP luminescence. growth rescue, % at 12.5 µM. 340,000 compounds, 0.68% hits. AID 504582; in the data active = growth rescue above about 28%, passing the limit was not always enough;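 note: yeast W303a lacking pdr1 and pdr3 grown in galactose medium; growth measured after three days at 30 °C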
TcdB inh = TcdB glycohydrolase inhibition. P18177. 350,000 compounds, 0.24% hits. inhibition, % at 9.99 µM. AID 652162. TcdB glycohydrolase enzymatic assay, plate reader; in the data active = inhibition above about 10%
Yp Topo-I inh = inhibitors of Yersinia pestis topoisomerase I. activity, % at 10 µM. 360,000 compounds, 0.064% hits. Y. pestis Topo-I cleavage product accumulation, plate reader; in the data active = activity above about 50%, passing the limit was not always enough
An asterisk follows results filed as active; i = inactive; / = no result shown; + = active, no number.

SMILES | VHR inh abs | Mtb BioA inh | Vc quorum ag | PfHsp40 rescue | TcdB inh | Yp Topo-I inh
CC1(C)Cc2c(sc3c2c(=N)n(Cc2ccco2)c(=O)n3CC(=O)Nc2cccc(Cl)c2)CO1 | -9 | -2 | 0 | -1 | / | 11
Cc1cc(F)ccc1S(=O)(=O)N(C(=O)c1ccncc1)c1ccc(OC(=O)c2ccncc2)cc1 | 6 | 1 | i | 422* | 0 | 23
C[C@@H]1CN([C@@H](C)CO)C(=O)Cc2cc(NS(C)(=O)=O)ccc2O[C@H]1CN(C)Cc1ccc(C(=O)Nc2ccccc2N)cc1 | / | -1 | / | / | 0 | /
COc1ccc(CC2(CO)CCN(S(=O)(=O)c3c(C)nn(C)c3C)CC2)cc1 | 11 | / | / | -1 | 1 | -1
COc1ccc(Cl)cc1N1C(=O)CC(N2CCc3ccccc32)C1=O (stereo not drawn) | 12 | -1 | -6 | 43* | / | 0
COc1ccc2nc(SCC(=O)Nc3nonc3C)[nH]c2c1 | 3 | / | 2 | -1 | -1 | 4
O=C(COc1ccc([N+](=O)[O-])cc1)Nc1nc(-c2ccccn2)cs1 | / | 0 | 5 | 271* | 0 | -11
CC1(C)CC(NS(=O)(=O)c2cccc3ccccc23)CC(C)(C)N1 | 56* | -7 | 0 | 0 | 0 | -13
O=C(/C=C/c1cccc(C(F)(F)F)c1)Nc1cccc(C(F)(F)F)c1 | 26 | 0 | i | 83* | / | 1
CCCNC(=O)N1CC2(CCN(S(=O)(=O)c3ccccc3)CC2)c2c(n(C)c3cc(OC)ccc23)[C@H]1CO | / | / | / | / | -2 | /
CC(=O)c1cccc(NC(=O)N2CCCC2C(=O)Nc2cccc(C)c2)c1 (stereo not drawn) | 2 | 0 | -1 | 2 | / | -5
O=C(NC(=S)NNC(=O)c1ccccc1F)c1cccnc1 | 10 | -4 | i | / | 15* | 1
O=C(Cc1c(F)cccc1Cl)N/N=C/c1cccs1 | 27 | -3 | i | 0 | 1 | 13
Cc1ccc(C)c(C(=O)COC(=O)CNS(=O)(=O)c2ccccc2)c1 | 7 | / | 0 | 1 | 1 | 7
CCCCCC(=O)Nc1c(-c2ccc(OC)cc2)c(=O)c2ccccc2n1C | 10 | -1 | 0 | 0 | 1 | -7
Cc1ccc2cc(C#N)c(N3CCN(C(=O)c4cccs4)CC3)nc2c1 | 51* | 5 | 0 | 0 | -7 | 16
CCCC(=O)Nc1ccc2c(c1)OC[C@H](C)N(CC1CCCC1)C[C@@H](C)[C@H](OC)CN(C)C2=O | / | 0 | / | / | 0 | /
COC(=O)[C@@]12CCCCN1[C@H](c1ccc(-c3cccc(Cl)c3)c(OC)c1)[C@@H]1C(=O)N(C)C(=O)[C@@H]12 | / | 0 | i | 4 | 1 | 27
CC(C)Cc1cc(C(=O)N2CCCC(CO)(Cc3ccc(F)cc3)C2)no1 (stereo not drawn) | -20 | / | -1 | 1 | 11* | 20
O=S(=O)(c1c(F)cccc1F)N(CCc1ccc(F)cc1)C[C@@H](O)COCc1ccccc1 | / | -1 | -1 | 114* | -6 | 41
CCCCOCCCNC(=O)c1cccs1 | 2 | -1 | -12 | 0 | / | -1
COc1cc2c(cc1OC)C(C)N(C(=O)c1ccc(C)o1)CC2 (stereo not drawn) | 2 | / | 0 | 0 | 1 | -2
Cc1ccc(NC(=S)NN2CCOCC2)c(C)c1 | 36 | / | i | 0 | / | -4
CCCCc1c(-c2ccccc2OC)ncn1CCc1ccc(OC)cc1 | / | / | / | / | 1 | /
S=c1[nH]c(-c2ccccc2)cs1 | 13 | / | i | 1 | 17* | -3
SMILES | VHR inh abs | Mtb BioA inh | Vc quorum ag | PfHsp40 rescue | TcdB inh | Yp Topo-I inh
COC(=O)C[C@H]1CC[C@@H]2[C@@H](COc3ccc(NC(=O)c4ccc(OC)cc4)cc3C(=O)N2C)O1 | / | 0 | / | / | 12* | /
Cc1nn(C)c(C(=O)N/N=C/c2cccnc2)c1Cl | 2 | 44* | i | 0 | 0 | 7
NC(=O)C1CCN(C2CC(=O)N(c3cccc(F)c3)C2=O)CC1 (stereo not drawn) | 12 | 0 | 5 | 6 | / | -2
CCCCCc1cc(OC)cc2c1C(=O)OC(C)(C)O2 | / | -5 | -2 | 72* | 1 | 6
Cc1c(C(=O)OCC(=O)N(CC(C)C)c2c(N)n(Cc3ccccc3)c(=O)[nH]c2=O)oc2ccccc12 | / | -1 | i | -1 | 5 | 82*
COc1ccc(/C=N/n2c(-c3cc(C)[nH]n3)n[nH]c2=S)cc1OC | 5 | -2 | 0 | / | 11* | 2
O=c1oc2ccccc2c(N2CCCCC2)c1CN1CCCCC1 | 13 | -1 | 25* | 2 | / | -3
COc1cc(CCC(=O)OCC(=O)NCc2ccccc2)cc(OC)c1OC | 21 | / | i | -3 | 0 | 3
Cc1cc(C(=O)N2CCCC(CO)(Cc3ccc(F)cc3)C2)c(C)o1 (stereo not drawn) | 15 | 3 | -1 | -1 | 0 | 9

Screening results (PubChem)
